In the library only some 11% were active in any assay of this set; here they are far more common.
hNpr1 antagonist – human Npr1 receptor antagonism; P16066; HEK293 hNpr1 GloSensor cGMP, ANP-stimulated luminescence; Potency, µM (top dose mostly 46.3 µM), usual class: inhibitors; 76,000 compounds, 1.6% hits; AID 1347048; calls by dose curve; also: nearly all actives have a fitted effect of over 60% in size
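HEK293 cells stably expressing human Npr1 and cGMP GloSensor pGS-40F, loaded 2 h with 2% GloSensor reagent, given compound 30 min at room temperature. Luminescence read before and 20 min after 0.1 nM hNppA.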
Luciferase inh – Photinus pyralis luciferase inhibition. purified P. pyralis luciferase, luminescence, biochemical. 76,000 compounds, 2.5% hits. P08659. Potency, µM (titrated, usually from 115 µM), hits mostly inhibitors; also: nearly all actives have a fitted effect of over 65% in size
Target sequence (P08659 whole entry, looked up): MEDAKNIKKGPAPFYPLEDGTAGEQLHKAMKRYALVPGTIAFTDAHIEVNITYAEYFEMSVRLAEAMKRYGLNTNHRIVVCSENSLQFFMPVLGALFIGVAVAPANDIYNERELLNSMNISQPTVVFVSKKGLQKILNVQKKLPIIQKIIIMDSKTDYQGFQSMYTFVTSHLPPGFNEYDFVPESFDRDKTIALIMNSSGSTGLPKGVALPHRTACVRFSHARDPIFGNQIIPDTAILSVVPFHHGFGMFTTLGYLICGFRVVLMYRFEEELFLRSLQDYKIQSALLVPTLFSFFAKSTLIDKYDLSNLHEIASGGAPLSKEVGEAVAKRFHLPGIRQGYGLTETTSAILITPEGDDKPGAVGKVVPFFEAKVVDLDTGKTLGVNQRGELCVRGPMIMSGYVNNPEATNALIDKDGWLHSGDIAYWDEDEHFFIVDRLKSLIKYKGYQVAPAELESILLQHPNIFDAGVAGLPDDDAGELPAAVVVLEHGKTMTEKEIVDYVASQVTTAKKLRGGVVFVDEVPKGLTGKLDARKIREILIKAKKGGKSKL
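Inhibitors were tested against purified firefly luciferase in a biochemical, low-substrate format (both substrates at 10uM) and luminescence measured with a CCD imager.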
NIH3T3 tox – cytotoxic compounds in NIH 3T3 cells | NIH 3T3 viability, CellTiter-Glo ATP luminescence, 48-72 h | AID 1345082 | 94,000 compounds, 4.3% hits | Potency, µM (series often up to 96.7 µM), most hits filed as inhibitors; also: nearly all actives have a fitted effect of over 55% in size
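Cells were seeded at 400 per well, treated with pin-transferred compound, and kept 48 or 72 hr at 37 °C before CellTiter-Glo addition and luminescence imaging of cellular ATP.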
HEK293 tox – kills HEK 293 cells. AID 1345083. HEK 293 viability, ATP luminescence (CellTiter-Glo), 48-72 h. Potency, µM (titrated, usually from 115 µM), usual class: inhibitors. 94,000 compounds, 6.6% hits; also: nearly all actives have a fitted effect of over 60% in size
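Cells seeded first (HEK 293, 250 cells/well), then compound added by pintool. Incubation ran 48 or 72 hr at 37 degree Celsius. CellTiter-Glo was added and luminescence imaged after 10 min at room temperature.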
A number is an active result; – = inactive; ? = inconclusive; · = no result given. Unless noted, calls follow the shape of the dose curve; as a rule, active = well fitted curve in the direction sought with a large enough effect; inconclusive = small, poorly fitted or top-dose-only effect, or another doubt; inactive = no such curve, though single readings can be large; an effect the other way counts as inactive or inconclusive.

SMILES | hNpr1 antagonist | Luciferase inh | NIH3T3 tox | HEK293 tox
CNC(=O)c1cc(C2CC2)nc2c1c(C1CCCN1C(=O)c1ccccc1F)nn2C (stereo not given) | · | · | – | –
Cc1noc(C)c1-c1cc2c(cc(C)n2CCN(C)C)c(-c2ccccc2O)n1 | – | – | 31.6µM | 44.7µM
Cn1ncc2c(C(=O)NCc3ccc(C(F)(F)F)cc3)cc(-c3ccccc3C(F)(F)F)nc21 | · | · | ? | 17.8µM
CCC(CC)n1c(=O)n(Cc2cc(C(C)C)no2)c2cc(C(=O)O)cnc21 | – | – | 79µM | –
COc1cccc(CNC(=O)Cn2c(N3CCc4ccccc4C3)nc(C)cc2=O)c1 | – | – | – | 44.7µM
N#Cc1cccc(CN(Cc2cccc(C#N)c2)[C@@H]2CO[C@H](CNC(=O)c3ccccc3)[C@H]2O)c1 | – | – | ? | 79µM
COc1ccc(CN2CCc3nc(C(=O)NCc4ccncc4)oc3CC2)cc1OC | – | – | ? | ?
CCC(C)NC(=O)c1cc(-c2ccccc2OC)nc2c1cnn2C (stereo not given) | · | · | – | –
COc1ccc(S(=O)(=O)N2CCOC[C@H](Oc3ccc(C(F)(F)F)cn3)C2)cc1 | ? | – | ? | 100µM
CC(C)NC(=O)N1CCCN(c2ccc3nnc(-c4ccccc4)n3n2)CC1 | · | · | – | –
Cc1ccc([S+](=O)([O-])NC2CCCN(CCn3nc4n(c3=O)CCCC4)C2)cc1 (stereo not given) | · | · | – | –
COc1ccc(-c2noc(-c3nc(C(C)C)no3)n2)cc1 | – | 11.2µM | – | ?
CC1Oc2ccc(NC(=O)Cc3ccccc3)cc2CN(Cc2ccc(F)cc2)C1=O (stereo not given) | ? | – | ? | 44.7µM
COc1ccc(F)c(-c2nc(Cn3cnc4ccccc43)c(C)o2)c1 | ? | – | ? | ?
Cc1noc(C)c1CCC(=O)N1CCC2(CC1)CC(CCOCC1CC1)CCO2 (stereo not given) | · | · | – | –
COCCCNC(=O)c1ccc2oc(-c3ccncc3)nc2c1 | · | · | – | –
c1cc(-c2nnc([C@H]3CCN(C4CCCCC4)C3)o2)ccn1 | – | ? | – | –
O=C(NCCNC(=O)c1ccc(-c2cccc(C(F)(F)F)c2)cc1)Nc1ccc(Cl)cc1 | · | · | – | –
O=C(c1ccc(Cl)cc1)N1CC2(CCN(Cc3ccc(Cl)cc3)CC2)Cc2ccccc21 | · | · | 35µM | 40µM
Cc1noc(-c2cccs2)c1C(=O)N1CCC(Cc2ccccc2)CC1 | – | – | ? | ?
COc1ccccc1C(=O)N1CCC(C(=O)N2CCCC2c2nc3ccncc3[nH]2)CC1 (stereo not given) | · | · | – | –
COc1cccc(-c2ccc(C(=O)N3CCC(NC(=O)Nc4ccccc4)CC3)cc2)c1 | · | · | ? | 25.1µM
CCN1c2cc(C(=O)NCc3ccc(C(C)C)cc3)ccc2C(=O)N2CCCCCC21 (stereo not given) | – | – | ? | ?
CCOc1ccccc1NC(=O)N1CCCC(c2noc(COc3ccccc3)n2)C1 (stereo not given) | – | – | ? | ?
Cc1ncsc1C1N(C2CCN(C(=O)c3ccco3)CC2)C(=O)C12CCCC2 (stereo not given) | · | · | – | –
SMILES | hNpr1 antagonist | Luciferase inh | NIH3T3 tox | HEK293 tox
O=C(C1CCCN1C(=O)c1cccc(Cl)c1)N1CCC(c2nc3ccncc3[nH]2)C1 (stereo not given) | · | · | – | –
COc1cccc(-c2cn3cc(C(=O)NCCCc4ccccc4)nc3s2)c1 | · | · | 35µM | ?
CN1CCN(Cc2ccc(CC3CCN(C(=O)c4ccc5cc[nH]c5c4)CC3)cc2)CC1 | · | · | 31.6µM | ?
Fc1ccccc1-c1cnc2n[nH]c(-c3ccccc3)c2n1 | – | – | 89µM | 112µM
Cn1cc(-c2cnc3[nH]cc(CC(=O)NCc4cccc(F)c4)c3c2)cn1 | – | – | 25.1µM | ?
O=C(NCc1ccccc1)C1CCCN1C(=O)c1cccc(-c2ccccn2)c1 (stereo not given) | · | · | – | –
COC(=O)[C@@H]1Cc2c([nH]c3ccccc23)[C@H]2C[C@@H](NCCN3CCOCC3)C[C@@H](c3ccc(OC(F)(F)F)cc3)N21 | – | – | 22µM | 25µM
CNC(=O)[C@H]1C[C@]2(CCCCN(CCO)C2=O)N(C(=O)c2cccc(OC)c2)[C@H]1c1ccco1 | · | · | ? | –
COCCN1C(=O)c2cccn2CC1CNC(=O)c1ccc(-n2c(C)ccc2C)cc1 (stereo not given) | · | · | ? | 25.1µM
O=C(Nc1ccc2ncnc(N3CCCCC3)c2c1)c1ccsc1 | – | – | 25µM | 40µM
O=C(NCc1ccccc1F)c1ccc2nnc(C3CCOCC3)n2c1 | · | · | – | –
O=C1CC2(CCN(Cc3ccc(F)cc3)CC2)Oc2ccccc2N1c1ccccc1 | – | – | ? | 50µM
O=C(NCc1ccc(F)cc1)c1cc(-c2ccc(Cl)cc2Cl)c2nncn2n1 | · | · | 45µM | 89µM
O=C(c1cc2ccccc2[nH]1)N1CCNc2cnc(Nc3ccccc3)nc2C1 | ? | ? | ? | 79.4µM
CCCCCC(=O)N1C[C@@H](C(=O)OCC)[C@@H]2Oc3ccccc3[C@@H]21 | · | · | ? | –
CC(C)Oc1cccc(-c2nc(C(=O)NCc3ccccc3)cs2)c1 | ? | – | ? | 31.6µM
COc1ccc(CN2CCOc3nc(-c4cccc(NC(C)=O)c4)ncc3C2=O)cc1 | – | – | ? | 100µM
Cc1cc(C)n(CCC(=O)N2c3ccccc3CC2c2noc(C3CCOCC3)n2)n1 (stereo not given) | – | 25µM | ? | ?
Cc1ccc(Nc2ccnc(N3CCCC(C(=O)N4CCN(Cc5ccccc5)CC4)C3)n2)cc1 (stereo not given) | · | · | 39.8µM | 12.6µM
CNC(=O)CCn1ncc2cc(OCc3ccccc3-c3ccc(OC)cc3Cl)ccc21 | – | – | ? | ?
Cc1cnc(C2CN(C(=O)C(C)Oc3ccccc3)C2)n1Cc1cccnc1 (stereo not given) | · | · | – | –
O=C1CCC(CNC(=O)c2nc(-c3ccccc3)cc3[nH]ccc23)N1 (stereo not given) | – | – | ? | –
Cc1nn2c(c1-c1cccnc1N1CCOCC1)N(Cc1ccc3c(c1)CCO3)CCC2 | – | – | 44.7µM | –
CCn1nccc1C(=O)NCCn1ccn2nc(-c3ccc(C)c(C)c3)cc2c1=O | – | 4µM | – | 25µM
O=C(Nc1ccccc1F)N1CC2CCC(C1)N2Cc1ccc(-c2cccs2)cc1 | · | · | – | –
SMILES | hNpr1 antagonist | Luciferase inh | NIH3T3 tox | HEK293 tox
Cc1ccc(NC(=O)Cn2c(N3CCC(C)CC3)nc(C)cc2=O)cc1 | ? | – | ? | ?
O=C(CCc1cccnc1)N1CC(CNc2ccccc2)C2(C1)CN(c1ccccc1)C2 (stereo not given) | – | – | ? | ?
COc1ncccc1-c1cnc2[nH]cc(CC(=O)Nc3nc(C)cs3)c2c1 | ? | – | 31.6µM | 35.5µM
CCC(=O)Nc1cc(-c2ccncc2)nn1-c1ccccc1 | · | · | ? | –
c1ccc(Nc2cc3c(cn2)CN(Cc2ccc4[nH]ccc4c2)CCN3)cc1 | – | ? | 28µM | 40µM
CC1=C[C@@H](CNC(C)C)[C@H](C(C)C)C[C@H]1Cc1nnc(C(C)(C)C)o1 | – | – | – | –
C[S+](=O)([O-])Nc1cccc(Nc2cnc3ccc(-c4ccc(F)cc4)nn23)c1 | – | ? | ? | 79µM
CCOC(=O)[C@@H]1CN(C(C)=O)[C@H]2c3ccc(OC)cc3O[C@@H]12 | · | · | – | ?
CCOc1ccc(C(=O)NC2CCCN(c3cc(-c4ccc(F)cc4)[nH]n3)C2)cc1 (stereo not given) | – | – | ? | ?

Screening data deposited in PubChem by National Center for Advancing Translational Sciences (NCATS).
